In all, about 4,500 sequences were measured (“log2 normalized fluorescence”: median about -0.34, highest 2% from about 3.3 on). Shown is part of a subset that was picked to be rich in the highest values.

In the assay the target is MAX:MAX (p21) (human, UniProt P61244-2 1-151). In words: protein-binding microarray (anti-MAX antibody); PBM: 15 mM Tris-HCl pH 7.5, 100 mM KCl, 0.075% NP40, 7.5 mM beta-mercaptoethanol, 375 ng/ul BSA, 8 ng/ul poly(dA-dT):(dA-dT), 550 ng complex, 60 min, room tempe; high values mean tight binding. As to conditions: protein: recombinant; tags: 6xHis; chain copies: 2; label: 3' end of printed strand (linker) attached to glass slide; dsDNA, one strand shown. An outline of the steps: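 A custom Agilent glass array held ~5000 unique 12-nt sequences in triplicate spots, made double-stranded by primer extension. His-tagged human MYC:MAX or MAX:MAX dimers (550 ng, produced in E. coli) were applied for 60 min at room temperature in Tris-KCl buffer, pH 7.5, with NP40, BSA and poly(dA-dT) competitor. Anti-MAX and secondary antibodies detected bound protein, with scanning at 543 nm, and binding is given as log2 normalized fluorescence.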
Chain of MAX:MAX (p21) (P61244 other isoform, or with tags, fused parts or gaps): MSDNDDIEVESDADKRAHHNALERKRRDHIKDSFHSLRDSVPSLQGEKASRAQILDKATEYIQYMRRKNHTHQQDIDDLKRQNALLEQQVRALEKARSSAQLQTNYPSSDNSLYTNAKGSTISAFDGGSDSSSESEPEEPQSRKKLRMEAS
Regarding “CCGGCTTAGACGTGGTATTAATAGCTAAGATTACTATATCGACG”, the binding signal is 1.04 log2 normalized fluorescence.
For “CCGGCCTTCACGTGGTATTAATAGCTAAGATTACTATATCGACG”, the binding signal is 3.1 log2 normalized fluorescence.
Then “CCGGCTGAACGTTGGTATTAATAGCTAAGATTACTATATCGACG”, with 0.152 log2 normalized fluorescence; and “CCGGCTGAGTGGATGTATTAATAGCTAAGATTACTATATCGACG”, with 0.0423 log2 normalized fluorescence; and “CCGGCTGATACATAGTATTAATAGCTAAGATTACTATATCGACG”, with -0.533 log2 normalized fluorescence.
With “CCGGCGGGCACGTGGGATTAATAGCTAAGATTACTATATCGACG” the figure was 3.48 log2 normalized fluorescence; with “CCGGCTGAGCATCTGTATTAATAGCTAAGATTACTATATCGACG”, 0.186 log2 normalized fluorescence; with “CCGGCATTCACGTGGTATTAATAGCTAAGATTACTATATCGACG”, 3.26 log2 normalized fluorescence.
As to “CCGGCTGACAAAGTGTATTAATAGCTAAGATTACTATATCGACG”, the binding signal is -0.349 log2 normalized fluorescence.
With “CCGGCTCACACGCGGTTTTAATAGCTAAGATTACTATATCGACG” the figure was 3.17 log2 normalized fluorescence; with “CCGGCTGAGTTGAGGTATTAATAGCTAAGATTACTATATCGACG”, -0.631 log2 normalized fluorescence; with “CCGGCTGACAATGGGTATTAATAGCTAAGATTACTATATCGACG”, 0.0164 log2 normalized fluorescence.
With “CCGGCTGAAGCGGTGTATTAATAGCTAAGATTACTATATCGACG” the figure was -0.554 log2 normalized fluorescence; with “CCGGCTAACACGTAGTATTAATAGCTAAGATTACTATATCGACG”, 1.92 log2 normalized fluorescence.
Then “CCGGCTGACACGTGACATTAATAGCTAAGATTACTATATCGACG”, with 3.44 log2 normalized fluorescence; and “CCGGCTGAGACACGGTATTAATAGCTAAGATTACTATATCGACG”, with 0.481 log2 normalized fluorescence.
For the sequence “CCGGCTGATCGTCAGTATTAATAGCTAAGATTACTATATCGACG”, the binding signal is -0.695 log2 normalized fluorescence.
With “CCGGCACCCACGTGGTATTAATAGCTAAGATTACTATATCGACG” the figure was 3.35 log2 normalized fluorescence; with “CCGGCTGACCCATGGTTTTAATAGCTAAGATTACTATATCGACG”, 2 log2 normalized fluorescence; with “CCGGCTGACCTGATGTATTAATAGCTAAGATTACTATATCGACG”, 0.381 log2 normalized fluorescence.
With “CCGGCTGAAGTTATGTATTAATAGCTAAGATTACTATATCGACG” the figure was -0.594 log2 normalized fluorescence; with “CCGGCTGACATACAGTATTAATAGCTAAGATTACTATATCGACG”, 0.345 log2 normalized fluorescence; with “CCGGCTGACCTGCTGTATTAATAGCTAAGATTACTATATCGACG”, 0.214 log2 normalized fluorescence.
As for “CCGGCTGACACGTGACTTTAATAGCTAAGATTACTATATCGACG”, the binding signal was 3.21 log2 normalized fluorescence.
Then “CCGGCTAATACGTGGTATTAATAGCTAAGATTACTATATCGACG”, with 1.49 log2 normalized fluorescence; and “CCGGCTGACACGTGTTATTAATAGCTAAGATTACTATATCGACG”, with 3.29 log2 normalized fluorescence; and “CCGGCTGGCACGTGGTTTTAATAGCTAAGATTACTATATCGACG”, with 3.33 log2 normalized fluorescence.
Then “CCGGCTGATCATATGTATTAATAGCTAAGATTACTATATCGACG”, with 1.98 log2 normalized fluorescence.
Then “CCGGCTAACACGTTGTATTAATAGCTAAGATTACTATATCGACG”, with 3.12 log2 normalized fluorescence; and “CCGGCTGACACGTGATGTTAATAGCTAAGATTACTATATCGACG”, with 3.13 log2 normalized fluorescence.
On to “CCGGCGGACGCGTGGTATTAATAGCTAAGATTACTATATCGACG”, for which the binding signal was 3.14 log2 normalized fluorescence.
Then “CCGGCTGAACGCTGGTATTAATAGCTAAGATTACTATATCGACG”, with 0.233 log2 normalized fluorescence; and “CCGGCTTACACGTGGTATTAATAGCTAAGATTACTATATCGACG”, with 3.3 log2 normalized fluorescence; and “CCGGCTCCCACGTGGTATTAATAGCTAAGATTACTATATCGACG”, with 3.4 log2 normalized fluorescence.
With “CCGGCTGACACGGGTTTTTAATAGCTAAGATTACTATATCGACG” the figure was 2.09 log2 normalized fluorescence; with “CCGGCTGAACCCTCGTATTAATAGCTAAGATTACTATATCGACG”, 0.0153 log2 normalized fluorescence; with “CCGGCTGACACGGTATATTAATAGCTAAGATTACTATATCGACG”, 1.17 log2 normalized fluorescence.
With “CCGGCTGCCACGTGGTGTTAATAGCTAAGATTACTATATCGACG” the figure was 3.07 log2 normalized fluorescence.
“CCGGCTGACACGTGTTCTTAATAGCTAAGATTACTATATCGACG”: the binding signal is 3.35 log2 normalized fluorescence.
Then “CCGGCTGACACGTGCCATTAATAGCTAAGATTACTATATCGACG”, with 3 log2 normalized fluorescence.
Then “CCGGCTGAACTCGGGTATTAATAGCTAAGATTACTATATCGACG”, with -0.618 log2 normalized fluorescence; and “CCGGCTGAACGCCTGTATTAATAGCTAAGATTACTATATCGACG”, with 0.727 log2 normalized fluorescence; and “CCGGCGGACCCGTGGTATTAATAGCTAAGATTACTATATCGACG”, with 2.46 log2 normalized fluorescence.
Then “CCGGCTGATAGTGGGTATTAATAGCTAAGATTACTATATCGACG”, with -0.372 log2 normalized fluorescence; and “CCGGCTACGACGTGGTATTAATAGCTAAGATTACTATATCGACG”, with 2.57 log2 normalized fluorescence; and “CCGGCTGAATGACCGTATTAATAGCTAAGATTACTATATCGACG”, with 0.107 log2 normalized fluorescence.
Regarding “CCGGCTGACACGTGGGCTTAATAGCTAAGATTACTATATCGACG”, the binding signal is 3.35 log2 normalized fluorescence.
With “CCGGCTGAGAGCGCGTATTAATAGCTAAGATTACTATATCGACG” the figure was -0.456 log2 normalized fluorescence.
In the case of “CCGGCTTTCACATGGTATTAATAGCTAAGATTACTATATCGACG”, the binding signal was 3.34 log2 normalized fluorescence.
As to “CCGGCAGAAACGTGTTATTAATAGCTAAGATTACTATATCGACG”, the binding signal was 2.96 log2 normalized fluorescence.
As to “CCGGCTGCCACGACGTATTAATAGCTAAGATTACTATATCGACG”, the binding signal is 1.79 log2 normalized fluorescence.
For “CCGGCTGAGACCCTGTATTAATAGCTAAGATTACTATATCGACG”, the binding signal is -0.583 log2 normalized fluorescence.
Then “CCGGCTGACACGTGAGGTTAATAGCTAAGATTACTATATCGACG”, with 3.37 log2 normalized fluorescence; and “CCGGCTGACACGTAGCATTAATAGCTAAGATTACTATATCGACG”, with 1.7 log2 normalized fluorescence.
For “CCGGCTGACACGTTAGATTAATAGCTAAGATTACTATATCGACG”, the binding signal is 2.59 log2 normalized fluorescence.
Consider “CCGGCTGGCACGTGGCATTAATAGCTAAGATTACTATATCGACG”, for which the binding signal is 3.03 log2 normalized fluorescence.
For “CCGGCCACCACGTGGTATTAATAGCTAAGATTACTATATCGACG”, the binding signal was 3.24 log2 normalized fluorescence.

The values above are taken from article PMC5515408, “Sequence-specific DNA binding by MYC/MAX to low-affinity non-E-box motifs”.
